# The whole screen tested about 220,000 compounds, of which about 5,700 (2.6%) were called active. Roughly 18% stayed inconclusive and do not appear here. Calls follow the shape of the dose curve; as a rule, active = well fitted inhibition curve with a large enough effect; inconclusive = small, poorly fitted or top-dose-only effect; inactive = no such curve, though single readings can be large or run the other way. The list comes from a sample in which actives are over-represented; it also holds similar structures and randomly drawn compounds.
# Target: Lysine-specific demethylase 5B (Homo sapiens) (UniProt Q9UGL1)
# Sequence (Q9UGL1 whole entry, looked up): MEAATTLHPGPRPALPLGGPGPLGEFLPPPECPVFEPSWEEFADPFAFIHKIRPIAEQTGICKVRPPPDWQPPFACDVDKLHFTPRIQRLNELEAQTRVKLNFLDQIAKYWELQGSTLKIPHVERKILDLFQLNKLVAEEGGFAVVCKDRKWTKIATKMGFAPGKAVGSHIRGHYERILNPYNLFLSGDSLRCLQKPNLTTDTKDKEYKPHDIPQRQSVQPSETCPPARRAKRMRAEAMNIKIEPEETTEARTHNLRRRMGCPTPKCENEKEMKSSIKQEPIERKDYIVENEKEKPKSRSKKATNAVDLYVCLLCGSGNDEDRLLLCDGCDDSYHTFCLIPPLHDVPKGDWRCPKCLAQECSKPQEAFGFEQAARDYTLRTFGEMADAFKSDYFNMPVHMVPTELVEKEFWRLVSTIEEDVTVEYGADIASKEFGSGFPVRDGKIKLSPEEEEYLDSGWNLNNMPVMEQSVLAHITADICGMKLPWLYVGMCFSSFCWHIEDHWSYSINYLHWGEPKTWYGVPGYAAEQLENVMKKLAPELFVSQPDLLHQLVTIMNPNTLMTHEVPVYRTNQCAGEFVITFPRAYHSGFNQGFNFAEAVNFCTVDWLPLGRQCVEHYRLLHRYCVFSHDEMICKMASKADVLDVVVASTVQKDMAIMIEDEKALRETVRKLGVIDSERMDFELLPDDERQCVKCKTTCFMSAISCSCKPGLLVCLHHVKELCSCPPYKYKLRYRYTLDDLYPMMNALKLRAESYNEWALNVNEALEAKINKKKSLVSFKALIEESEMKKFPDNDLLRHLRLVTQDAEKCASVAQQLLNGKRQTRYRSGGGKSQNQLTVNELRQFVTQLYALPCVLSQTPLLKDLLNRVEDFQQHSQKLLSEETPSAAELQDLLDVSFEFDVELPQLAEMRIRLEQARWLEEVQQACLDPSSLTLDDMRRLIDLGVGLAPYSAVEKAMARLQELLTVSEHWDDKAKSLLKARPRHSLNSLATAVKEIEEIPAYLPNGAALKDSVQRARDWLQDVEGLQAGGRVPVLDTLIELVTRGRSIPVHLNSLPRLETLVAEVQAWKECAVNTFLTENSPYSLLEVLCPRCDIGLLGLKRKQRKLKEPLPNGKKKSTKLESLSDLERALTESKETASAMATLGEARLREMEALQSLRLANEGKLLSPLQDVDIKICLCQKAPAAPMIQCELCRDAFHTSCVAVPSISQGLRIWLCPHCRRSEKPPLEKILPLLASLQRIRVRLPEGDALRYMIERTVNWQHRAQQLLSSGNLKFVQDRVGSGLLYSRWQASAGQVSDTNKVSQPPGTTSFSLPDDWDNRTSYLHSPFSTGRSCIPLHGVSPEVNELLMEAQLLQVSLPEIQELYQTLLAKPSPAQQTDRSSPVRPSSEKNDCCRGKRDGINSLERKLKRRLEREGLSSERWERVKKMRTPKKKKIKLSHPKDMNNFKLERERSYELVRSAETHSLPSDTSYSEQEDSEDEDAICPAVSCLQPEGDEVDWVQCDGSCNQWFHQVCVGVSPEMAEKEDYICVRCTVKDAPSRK
# Assay: Primary screen for KDM5B Histone Demethylases FDH-coupled qHTS; also: nearly all actives have a fitted effect of over 70% in size; as to activity change, negative = inhibition: 0% is about no effect
# Settings: FDH-coupled NADH fluorescence (FDH is formaldehyde dehydrogenase); series mostly up to 57.7 µM; activity change, negative = inhibition: at the top concentration
# Procedure, shortened: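 KDM5BΔAP (200 nM final) in 50 mM HEPES pH 7.5, 0.01% Tween-20 was preincubated 10 min at RT with compound over a concentration range. Substrate mix (H3K4me3 12.5 µM, α-KG 25 µM, Fe²⁺, ascorbate, NAD⁺, FDH) was added, and NADH fluorescence change over 30 min gave dose-response curves.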
# Potency is read from the fitted curve at half-maximal effect.
SMILES,"activity change, negative = inhibition",Potency
CNS(=O)(=O)c1ccc(NC(=O)Nc2ccc3c(c2)OCO3)cc1,5.61% (inactive),
COc1cccc(-c2ccc(F)c(C(N)=O)c2)c1OC,-22.1% (inactive),
CC1CCN(c2ccc(NC(=O)Cn3c(-c4cscn4)nc4ccccc43)cc2)CC1,-5.67% (inactive),
COc1cc2c(C(=O)N(C)c3cc(Cl)ccc3OC)cn(C)c(=O)c2cc1OC,35.9% (inactive),
O=C(Nc1cccc(S(=O)(=O)N2CCCC2)c1)c1cccc2cccnc12,-3.61% (inactive),
Cc1c(-c2ccc(Cl)cc2)nc2ccccc2c1C(=O)NC1CCCCCCC1,-6.4% (inactive),
O=C(c1ccc2[nH]ccc2c1)N1CCC(N2CC(OCC3CC3)C23CCOCC3)CC1 (stereo not given),-7.23% (inactive),
O=C(CC(NC(=O)c1ccccc1)c1ccccc1)NCc1cccs1 (stereo not given),16.9% (inactive),
CC(C)c1ncc(Cl)c(C(=O)O)n1,16.6% (inactive),
COc1ccc(OC)c(NC(=O)COc2c(C)cc(C)cc2C)c1,9.24% (inactive),
O=c1oc2ccccc2c(N2CCCC2)c1NS(=O)(=O)c1cccc(F)c1,19.2% (inactive),
Cc1ccc2[nH]cc(CCNC(=O)c3ccccc3C)c2c1,6.05% (inactive),
CC(Sc1nc(CN2CCOCC2)nc2ccccc12)C(=O)NC1CCCCCC1 (stereo not given),23.1% (inactive),
CC(C)OCCC(=O)N1CCCC(CN2CCN(c3ccccn3)CC2)C1 (stereo not given),8.81% (inactive),
CC(=O)c1ccccc1NC(=O)CCc1ncc(-c2c(F)cccc2F)o1,-23.2% (inactive),
CC(=O)N1CCN(Cc2cc(F)ccc2Cl)CC(O)C1 (stereo not given),-20.1% (inactive),
Cc1ccccc1NC(=O)C1CC(=O)Nc2nc(SCc3ccccc3)nn21 (stereo not given),0.918% (inactive),
Nc1cc(OCC(F)(F)F)cc(OCC(F)(F)C(F)F)c1,8.06% (inactive),
O=C(Cc1ccc(Cl)cc1)N1CCc2c(nc3cc[nH]n3c2=O)C1,,31.6 µM (active)
CC(C)NC(=O)Nc1ccc(CNC(=O)C2(C#N)CCCC2)cc1,-18.1% (inactive),
Fc1ccc2oc([C@H]3CCN(C4CCOCC4)C3)nc2c1,,44.7 µM (active)
COc1ccc(CNC(=O)c2cccc3c2CCN3C(=O)c2ccc(F)cc2)cc1OC,-17.8% (inactive),
COC(=O)[C@@H]1Cc2c([nH]c3ccccc23)[C@H]2C[C@H](NCCNC(C)=O)C[C@@H](c3ccc(C)cc3)N21,,17.8 µM (active)
COC(=O)CNC(=O)CNC(=O)c1nn(-c2ccc(OC)cc2)c(=O)c2ccccc12,-5.61% (inactive),
O=C(NCc1ccccn1)c1ccc2nccn2c1,,31.6 µM (active)

SMILES,"activity change, negative = inhibition",Potency
C=CCNC(=O)Nc1cc(NC(=O)Nc2ccccc2)ccc1C,-9.95% (inactive),
C=CCN(C)C(=O)C[C@@H]1c2nc(NC(=O)c3ccc(C(C)(C)C)cc3)sc2C[C@@H]2[C@](C)(CO)[C@H](O)CC[C@]21C,,31.6 µM (active)
C=CCNC(=O)C(NC(=O)c1cccc(OC)c1)C1CCN(C(=O)c2ccccc2F)CC1 (stereo not given),,31.6 µM (active)
O=C(CCc1ncc(-c2ccccc2)o1)Nc1nc2ccccc2s1,2.21% (inactive),
Cc1ccc(C(=O)NC2CCN(c3cnn(CC4CC4)c(=O)c3)CC2)c(C)c1,-10.1% (inactive),
Cc1ccc2c(c1)-c1c(cnn1CC(=O)N(C)c1ccccc1Cl)CO2,-4.49% (inactive),
CCOc1ccc(NC(=O)CN(C)C(=O)Cn2c(=O)cnc3ccccc32)cc1OCC,29.3% (inactive),
CCn1ccc2cc(S(=O)(=O)N3CCC(C(=O)N4CCN(C)CC4)CC3)ccc21,6.11% (inactive),
O=C(c1cccc2[nH]ccc12)N1CCC2(CC1)N=C(c1cccc(Br)c1)NO2,,28.2 µM (active)
COCCc1noc(-c2ccc(NC(C)c3ncccc3C)nc2)n1 (stereo not given),,28.2 µM (active)
O=C(CSc1ncnc2sc3c(c12)CCCC3)Nc1ccc(F)cc1,8.22% (inactive),
COCCN(C)C[C@H]1C[C@H](CO)CN(C(=O)c2ccc(C(C)C)[nH]c2=O)C1,-34.1% (inactive),
COc1ccccc1-n1nc(CC(N)=O)nc1C1CCCCn2nnnc21 (stereo not given),-0.916% (inactive),
O=S(=O)(CCSc1nnc(-c2ccccc2)o1)c1ccc(Br)cc1,3.11% (inactive),
Cc1ccc(S(=O)(=O)N2CC(C)N(S(C)(=O)=O)C2)cc1 (stereo not given),29.2% (inactive),
c1ccc(-c2noc(-c3ccccc3OC3CCNC3)n2)cc1 (stereo not given),,20 µM (active)
Cc1[nH]c2ccc(C(=O)N3CCN(C)CC3)cc2c1C,16.8% (inactive),
COc1ccc(CN2CCc3ncc(C(=O)NCCOc4ccccc4)n3CC2)cn1,8.49% [at 86.2 µM] (inactive),
O=C(NCC1CC1)c1nc2c(o1)CCN(CCc1ccccc1)CC2,-23.1% [at 86.2 µM] (inactive),
COc1cc(F)ccc1C(C)=O,15.6% (inactive),
O=C(NCc1c[nH]c2ncccc12)c1ccccc1F,36.6% [at 86.2 µM] (inactive),
O=C(NCc1nnc2c(-c3nc(C4CC4)no3)cccn12)c1cccnc1,,25.1 µM (active)
O=C(CCNc1c(-c2ccccc2)nc2cnccn12)N1CCC(N2CCCCC2)CC1,,28.2 µM (active)
N#Cc1cc2c(nc1N1CCN(C3CCCC3)C(CCO)C1)CCCC2 (stereo not given),,28.2 µM (active)
Cn1ccnc1C(=O)N1CCC2(CC1)CN(c1ncccn1)CC2CO (stereo not given),,22.4 µM (active)

SMILES,"activity change, negative = inhibition",Potency
COc1cccc(-c2nc3ccc(-c4ccc5c(c4)OCO5)cc3o2)c1OC,-2830% (inactive),
COc1ccc(S(=O)(=O)N(C)Cc2nc(-c3ccc(OC(F)(F)F)cc3)no2)cc1,-5.21% (inactive),
CCCCCCCCCCS(=O)(=O)CCSC(=N)N,-42.4% (inactive),
Cc1cccc(C)c1-c1nc(C(=O)NCc2ccc(F)cc2)n2ccccc12,,28.2 µM (active)
O=C(O)CCn1ncc2cc(OC3CCN(C(=O)C4CCCC4)CC3)ccc21,-8.2% [at 86.2 µM] (inactive),
CCc1ccc(N/C(N)=N/c2nc(C)cc(C)n2)cc1,16.5% (inactive),
CNC(=O)[C@@H]1CN(C(=O)c2n[nH]c3ccccc23)C[C@H]1COC,-15.7% (inactive),
COc1c(CNCc2cccnc2N2CCOCC2)c(C)nn1C,-5.58% (inactive),
Cc1ccc2c(COC(=O)COc3ccc(C)c(C)c3)cc(=O)oc2c1,9.56% (inactive),
CCOc1ccc(CC(=O)N2CCC(C3CCN(C(=O)NC)CC3)C2)cc1 (stereo not given),4.36% (inactive),
CSc1ccc(/C=N/Nc2c(Cl)cc(Cl)cc2Cl)cc1,-27.6% (inactive),
Cc1ccc(-n2nnnc2CNC(=O)c2ccccc2C)cc1C,-3.81% (inactive),
CCNC(=O)NC(=O)CSc1nc(-c2ccco2)nc2ccccc12,-20.4% (inactive),
O=C(NCCCNC(=O)c1nc2ccccc2c(=O)[nH]1)c1cccnc1,1.07% (inactive),
COc1ccc(OC2CCN(C(C)=O)CC2)c(C(=O)N(C)Cc2ccc3nccnc3c2)c1,-11.7% (inactive),
Cc1ccccc1CN1CCC(N2CCCC(C(=O)NC3CC3)C2)CC1 (stereo not given),14.5% (inactive),
Cc1ncsc1C(=O)NCc1ccc(N2CCCCCC2)nc1,11.7% (inactive),
O=C(N[C@@H]1CN(Cc2cccnc2)C[C@H]1CO)c1cccnc1,-2.06% (inactive),
CN(C)CCNC(=O)c1nc2nc(-c3ccccc3)c(-c3cccc(F)c3)cc2n1C,-5860% [at 86.2 µM] (inactive),
CCOc1ccccc1C(=O)N1CCC(Oc2ncccc2C(=O)N(C)C)C1 (stereo not given),-1.4% (inactive),
O=C(c1cc(-c2ccc(O)cc2)on1)N1CCOCC1,-11% (inactive),
Fc1ccc(-c2cc(NC3CCCC3)nc3[nH]ccc23)nc1,,31.6 µM (active)
O=C(COc1cccc(-n2cnnn2)c1)Nc1ccc(S(=O)(=O)N2CCOCC2)cc1,1.49% (inactive),
COc1cccc(-c2noc(CC3CCN(C(=O)c4ccc(F)cc4)CC3)n2)c1,10.6% (inactive),
COc1ccccc1OCCNC(=O)c1cn2ccnc(-c3ccc(C)cc3)c2n1,,28.2 µM (active)

SMILES,"activity change, negative = inhibition",Potency
COc1ccccc1-c1ccc(C(=O)O)cc1,,112 µM (active)
O=C(O)CC1(CC(=O)NC2CCN(Cc3ccccc3)CC2)CCCC1,25.1% (inactive),
CN(C)C(=O)c1cccc(NCC(=O)NC(=O)NCc2ccccc2)c1,0.332% (inactive),
Cn1nc(C(=O)Nc2nc(-c3cc(F)ccc3F)cs2)c2ccccc2c1=O,10.3% (inactive),
CN(CCc1ccccn1)C(=O)c1ccc(OC2CCN(CCc3ccccc3)CC2)cc1,-6.05% (inactive),
COc1ccc(C23NCCN2C(=O)c2ccccc23)cc1 (stereo not given),34.4% (inactive),
Cc1nn(-c2ccc(C(C)C)cc2)c(C)c1[C@@H]1C=C[C@@H](NC(=O)Nc2ccccc2)C1,1.7% [at 86.2 µM] (inactive),
CCCc1nc(SCC(=O)N2CCCC2)c2c(=O)n(C)c(=O)n(C)c2n1,37.7% (inactive),
CC(NC(=O)c1ccc(F)cc1)C12CC3CC(CC(C3)C1)C2 (stereo not given),14.3% (inactive),
O=S(=O)(c1cccs1)N1CCn2cccc2C1c1ccccc1F (stereo not given),-17.1% (inactive),
CCc1ccc(CN(C(=O)c2cc(=O)c3cc(C)cc(C)c3o2)C2CCS(=O)(=O)C2)cc1 (stereo not given),-0.964% (inactive),
CC(C)NS(=O)(=O)c1ccc(OCC(=O)NC2CCCCCC2)cc1,16.2% (inactive),
Cc1cc(C)n(CC(=O)N2CCCC3(C2)Nc2cccnc2NC3=NC2CCCC2)n1 (stereo not given),,28.2 µM (active)
Cc1cc(C)cc(NC(=O)N(C)Cc2ccccc2)c1,-9.55% (inactive),
CCc1nc2nccc(-c3ccco3)n2n1,,28.2 µM (active)
COC(=O)c1ccc(COC(=O)c2ccc(N3CCOCC3)nc2)cc1,14.6% (inactive),
Cc1ccc(OCC(=O)Nc2ccc3oc(=O)ccc3c2)cc1C,-15.1% (inactive),
CN1CCc2c([nH]c3ccccc23)C12CCN(C(=O)c1nccc3ccccc13)CC2,1.36% (inactive),
COc1ccc(-n2nc(-c3ccccc3)n(CC(=O)N(C)CC(C)C)c2=O)cc1,,31.6 µM (active)
CC(C)(O)CCc1cccc(C(=O)NC2CCN(c3ncccc3C#N)CC2)c1,,22.4 µM (active)
CN1C(=O)CC(C(=O)O)C12CCN(CCc1ccccn1)CC2 (stereo not given),25.7% (inactive),
O=C1CC(c2ccc(C(F)(F)F)cc2)c2sc(C(=O)O)c(-c3ccccc3)c2N1 (stereo not given),12.2% (inactive),
COc1ccc(OC)c(C2C3=C(CC(C)(C)CC3=O)Nc3nc(-c4cccc(C)c4)nn32)c1 (stereo not given),-6.04% (inactive),
Cc1cccc(-c2noc([C@@H]3Cc4nc[nH]c4CN3C(=O)CCC(=O)O)n2)c1,-20.1% [at 86.2 µM] (inactive),
O=C(Nc1ccc(N2CCOCC2)c(Cl)c1)c1ccc2c3c(cccc13)CC2,-3.1% (inactive),
